According to the supplement of paper PMC10849652:
Of roughly 7,900 targets only a part is listed; those with a hit were picked by preference. About 0.6% of all pairs of compound and target were hits.

How the values were obtained:
Test in all cases: log2 fold change, soluble protein after heating vs DMSO (PISA); higher = thermal stabilisation; K562 cells, 10 uM, 30 min; active = over 0.2 and 3.5 SD of the protein, either way, in both replicates (recomputed)
[1] = compound: C#Cc1cccc(Nc2ncnc3cc(OCCOC)c(OCCOC)cc23)c1 [erlotinib]
In short: (§1)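 K562 cells at 2×10^6 cells/mL were given 10 μM compound for 30 min. Aliquots then went through 3 min of heating across 48°C-58°C, were pooled, and were extracted in PBS with 0.5% NP-40 at 4°C, and the supernatant after 21,000xg for 90 min was quantified by TMTpro 16plex LC-MS/MS with channel sums equalised. Thermal stability relative to control samples, from duplicates, is given as log2 fold change.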

[2] = compound: C/C(=N\NC(=O)C1=CC(=CC=C1)S(=O)(=O)N2CCOCC2)/C3=C(C=CC(=C3)Cl)O
In short: as §1

[3] = compound: C1=CC(=C(C=C1Cl)C2=NC3=NC=CN=C3C(=N2)NC4=CC=NC=C4)F
In short: as §1

[4] = compound: C1=CC(=CC=C1C2=NC3=C(N2)C=C(C=C3)C(=O)N)OC4=CC=C(C=C4)Cl
In short: as §1

[5] = compound: C1=CC2=C(C=CC(=C2)/C=C\3/C(=O)NC(=NCC4=CC=CS4)S3)N=C1
In short: as §1

[6] = compound: C1=CC2=NC=CN=C2C=C1/C=C/3\C(=O)NC(=O)S3
In short: as §1

[7] = compound: C1=CC=C(C=C1)C2=NC(=C(N2)C3=CC=NC=C3)C4=CC(=C(C=C4)Cl)O
In short: as §1

[8] = compound: C1=CC=C2C(=C1)C3=NNC4=CC=CC(=C43)C2=O
In short: as §1

[9] = compound: C1CCN(C1)C(=O)NC2=CC=CC(=C2)NC3=NC=C(C(=N3)NCCC4=CN=CN4)Br
In short: as §1

[10] = compound: C1CN(CCC1(CC2=CC=C(C=C2)Cl)N)C3=NC=NC4=C3C=CN4
In short: as §1

[11] = compound: C=CC(=O)N1CCC[C@@H](n2nc(-c3ccc(Oc4ccccc4)cc3)c3c(N)ncnc32)C1 [ibrutinib]
In short: as §1

[12] = compound: CC(=O)c1cnc2ccc(-c3cc(Cl)c(O)c(Cl)c3)nc2c1N[C@H]1CC[C@H](CN(C)C)CC1
In short: as §1

[13] = compound: CC(C)(C)Cn1c(N)nc2ccc(-c3[nH]c(C(C)(C)C)nc3-c3ccc(F)cc3)nc21 [ralimetinib]
In short: as §1

[14] = compound: CC(C)(O)CC(=O)NCCn1ccc2ncnc(Nc3ccc(Oc4cccc(C(F)(F)F)c4)c(Cl)c3)c21
In short: as §1

[15] = compound: CC(C)C1=C2N=C(C=C(N2N=C1)NCC3=CC=CC=C3)NCCCCCCN
In short: as §1

[16] = compound: CC(C)C[C@@H](C=O)NC(=O)[C@H](CC(C)C)NC(=O)[C@H](CC(C)C)NC(=O)OCc1ccccc1
In short: as §1

[17] = compound: CC1=C(C(CC(=O)N1)C2=CC=C(C=C2)C(F)(F)F)C(=O)NC3=C(C=C4C(=C3)C=NN4)F
In short: as §1

[18] = compound: CC1=C(C2=C(C=C1)C(=O)C3=CC=CC=C3N2CCCN)C
In short: as §1

[19] = compound: C1COCCN1CCN2C3=CC=CC=C3N=C2NC(=O)C4=CC(=CC=C4)[N+](=O)[O-] [IRAK-1-4 Inhibitor I]
In short: as §1

[20] = compound: CC(C)N(C[C@H]1O[C@@H](n2cnc3c(N)ncnc32)[C@H](O)[C@@H]1O)[C@H]1C[C@@H](CCc2nc3cc(C(C)(C)C)ccc3[nH]2)C1 [pinometostat]
In short: as §1

Measured: log2 fold change

ROMO1 (UniProt P60602)
Chain of UniProt P60602 (P60602 whole entry, looked up): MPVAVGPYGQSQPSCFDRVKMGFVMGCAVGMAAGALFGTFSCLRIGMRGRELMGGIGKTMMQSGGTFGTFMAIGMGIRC
inactive: [1] 0.016 | [2] -0.092 | [3] 0.045 | [4] -0.01 | [5] -0.009 | [6] 0.018 | [7] 0.008 | [8] 0.003 | [9] 0.039 | [10] 0.001 | [11] 0.069 | [12] -0.044 | [13] -0.024 | [14] 0.052 | [15] -0.051 | [16] -0.083 | [17] 0.039 | [18] -0.077

SEC23A (UniProt Q15436)
Chain of UniProt Q15436 (Q15436 whole entry, looked up): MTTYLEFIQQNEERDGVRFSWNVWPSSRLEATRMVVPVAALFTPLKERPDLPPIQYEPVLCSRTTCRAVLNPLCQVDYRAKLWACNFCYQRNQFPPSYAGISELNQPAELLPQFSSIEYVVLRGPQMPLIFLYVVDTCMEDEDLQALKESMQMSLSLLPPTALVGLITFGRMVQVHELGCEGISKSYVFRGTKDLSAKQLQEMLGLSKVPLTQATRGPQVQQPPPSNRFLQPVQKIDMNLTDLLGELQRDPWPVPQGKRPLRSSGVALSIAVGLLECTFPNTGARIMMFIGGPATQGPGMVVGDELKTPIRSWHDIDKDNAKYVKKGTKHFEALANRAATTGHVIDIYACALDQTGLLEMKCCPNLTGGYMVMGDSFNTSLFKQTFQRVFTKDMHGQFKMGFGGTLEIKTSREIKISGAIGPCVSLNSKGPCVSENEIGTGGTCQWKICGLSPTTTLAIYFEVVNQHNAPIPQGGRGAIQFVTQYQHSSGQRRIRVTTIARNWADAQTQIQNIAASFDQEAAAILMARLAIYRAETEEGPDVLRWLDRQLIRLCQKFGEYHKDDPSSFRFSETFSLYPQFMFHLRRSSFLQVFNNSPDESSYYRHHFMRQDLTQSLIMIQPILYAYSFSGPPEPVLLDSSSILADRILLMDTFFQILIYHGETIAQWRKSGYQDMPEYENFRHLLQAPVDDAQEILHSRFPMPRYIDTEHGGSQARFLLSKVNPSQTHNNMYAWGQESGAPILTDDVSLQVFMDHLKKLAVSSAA
inactive: [1] 0.026 | [2] 0.1 | [3] 0.022 | [4] -0.036 | [5] -0.024 | [6] 0.021 | [7] 0.005 | [8] -0.018 | [9] 0.019 | [10] -0.019 | [19] 0.06 | [11] 0 | [12] 0.077 | [13] 0.026 | [14] -0.123 | [15] -0.014 | [16] -0.006 | [20] -0.004 | [17] 0.024 | [18] 0.121

RAP2C (UniProt Q9Y3L5)
Chain of UniProt Q9Y3L5 (Q9Y3L5 whole entry, looked up): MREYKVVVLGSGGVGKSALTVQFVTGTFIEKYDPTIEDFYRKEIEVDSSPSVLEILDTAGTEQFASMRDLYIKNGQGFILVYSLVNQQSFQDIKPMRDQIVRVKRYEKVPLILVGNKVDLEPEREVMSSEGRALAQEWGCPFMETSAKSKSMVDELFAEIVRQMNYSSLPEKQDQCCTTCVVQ
inactive: [1] 0.021 | [2] 0.119 | [3] 0.205 | [4] 0.01 | [5] -0.097 | [6] 0.026 | [7] 0.026 | [8] 0.167 | [9] -0.008 | [10] 0.034 | [11] 0.016 | [12] -0.032 | [13] 0.021 | [14] -0.107 | [15] 0.148 | [16] 0.048 | [17] -0.104 | [18] 0.11

RPS15 (UniProt P62841)
active: [18] -0.574
inactive: [1] -0.173 | [2] -0.259 | [3] -0.208 | [4] 0.016 | [5] 0.028 | [6] -0.092 | [7] 0.036 | [8] -0.131 | [9] 0.188 | [10] -0.138 | [19] -0.114 | [11] 0.11 | [12] -0.042 | [13] 0.076 | [14] 0.103 | [15] -0.043 | [16] 0.11 | [20] 0.088 | [17] 0.071

RABGAP1L isoform 5 (UniProt Q5R372)
inactive: [1] 0.114 | [2] 0.043 | [3] -0.076 | [4] 0.089 | [5] -0.007 | [6] 0.045 | [8] -0.097 | [9] 0.023 | [10] 0.016 | [19] 0.04 | [11] -0.031 | [12] -0.025 | [14] -0.057 | [15] -0.125 | [20] -0.17 | [17] -0.297 | [18] -0.271

RPS20 isoform 2 (UniProt P60866)
inactive: [1] -0.129 | [2] -0.082 | [3] -0.171 | [4] 0.023 | [5] -0.004 | [6] -0.068 | [7] -0.04 | [8] -0.025 | [9] 0.05 | [10] -0.159 | [19] -0.103 | [11] 0.012 | [12] 0.02 | [13] 0.041 | [14] 0.046 | [15] -0.03 | [16] 0.012 | [20] 0.123 | [17] 0.195
active: [18] -0.368

RNF167 (UniProt Q9H6Y7)
inactive: [1] -0.133 | [2] -0.073 | [3] -0.069 | [4] 0.052 | [5] 0.025 | [6] 0.025 | [7] -0.004 | [8] -0.07 | [9] -0.018 | [10] -0.009 | [19] -0.001 | [11] 0.015 | [12] 0.039 | [13] -0.018 | [14] -0.025 | [15] -0.047 | [16] -0.009 | [20] 0.015 | [17] 0.064 | [18] 0

RRP36 (UniProt Q96EU6)
Chain of UniProt Q96EU6 (Q96EU6 whole entry, looked up): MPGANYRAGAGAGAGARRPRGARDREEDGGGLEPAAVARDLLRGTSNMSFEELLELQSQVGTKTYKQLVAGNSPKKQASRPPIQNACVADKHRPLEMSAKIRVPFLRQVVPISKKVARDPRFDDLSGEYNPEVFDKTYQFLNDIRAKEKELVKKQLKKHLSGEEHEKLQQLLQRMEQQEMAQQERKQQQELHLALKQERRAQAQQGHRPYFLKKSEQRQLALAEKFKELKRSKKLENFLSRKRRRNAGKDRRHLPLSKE
active: [18] -0.785
inactive: [1] -0.192 | [2] -0.147 | [3] -0.586 | [4] -0.005 | [5] -0.133 | [6] -0.06 | [7] 0.019 | [8] 0.012 | [9] 0.045 | [10] -0.146 | [11] 0.045 | [12] 0.122 | [13] 0.083 | [14] 0 | [15] 0.044 | [16] 0.042 | [17] 0.021

SLC1A3 (UniProt P43003)
Chain of UniProt P43003 (P43003 whole entry, looked up): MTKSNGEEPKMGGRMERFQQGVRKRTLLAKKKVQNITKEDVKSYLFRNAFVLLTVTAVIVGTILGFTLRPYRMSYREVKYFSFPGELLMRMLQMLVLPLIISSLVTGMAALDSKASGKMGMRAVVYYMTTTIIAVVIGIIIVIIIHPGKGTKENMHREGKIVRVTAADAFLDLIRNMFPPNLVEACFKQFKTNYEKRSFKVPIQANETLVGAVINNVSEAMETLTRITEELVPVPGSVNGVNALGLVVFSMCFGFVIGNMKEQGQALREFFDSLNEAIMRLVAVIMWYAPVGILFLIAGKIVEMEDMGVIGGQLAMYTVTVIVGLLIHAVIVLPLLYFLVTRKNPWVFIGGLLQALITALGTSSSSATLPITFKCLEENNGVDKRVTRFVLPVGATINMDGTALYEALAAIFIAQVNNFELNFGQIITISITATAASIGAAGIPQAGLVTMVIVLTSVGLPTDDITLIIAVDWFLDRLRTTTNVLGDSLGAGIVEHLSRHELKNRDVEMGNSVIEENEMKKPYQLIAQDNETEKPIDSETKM
inactive: [1] 0.025 | [2] 0.017 | [3] 0.194 | [4] 0.053 | [5] -0.169 | [6] 0.001 | [7] 0.007 | [8] 0.012 | [9] 0.05 | [10] 0.163 | [11] 0.168 | [12] 0.056 | [13] 0.058 | [14] 0.007 | [15] 0.238 | [16] -0.064 | [17] 0.018 | [18] 0.029

SASH1 (UniProt O94885)
inactive: [1] -0.013 | [2] 0.12 | [3] 0.145 | [4] -0.01 | [5] -0.104 | [6] -0.009 | [7] 0.005 | [8] 0.107 | [9] -0.041 | [10] -0.079 | [19] 0.145 | [11] -0.069 | [12] -0.097 | [13] -0.138 | [14] 0.002 | [15] -0.25 | [16] 0.152 | [20] 0.081 | [17] -0.077 | [18] 0.07

RBM39 (UniProt Q14498)
Chain of UniProt Q14498 (Q14498 whole entry, looked up): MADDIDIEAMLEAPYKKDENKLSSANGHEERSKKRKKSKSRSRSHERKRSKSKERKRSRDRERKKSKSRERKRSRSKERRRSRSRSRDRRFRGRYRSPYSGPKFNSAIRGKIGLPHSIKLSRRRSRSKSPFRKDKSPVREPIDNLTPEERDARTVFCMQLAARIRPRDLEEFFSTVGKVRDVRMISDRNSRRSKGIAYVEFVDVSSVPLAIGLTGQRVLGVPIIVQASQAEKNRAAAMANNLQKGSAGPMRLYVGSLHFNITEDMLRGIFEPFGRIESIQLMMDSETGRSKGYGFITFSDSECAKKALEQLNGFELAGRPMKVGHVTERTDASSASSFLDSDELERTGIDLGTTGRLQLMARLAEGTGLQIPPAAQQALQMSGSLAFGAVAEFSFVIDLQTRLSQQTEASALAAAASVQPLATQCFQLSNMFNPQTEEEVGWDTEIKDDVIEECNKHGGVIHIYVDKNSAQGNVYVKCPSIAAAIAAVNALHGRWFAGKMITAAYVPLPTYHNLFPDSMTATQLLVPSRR
inactive: [1] 0.087 | [2] 0.074 | [3] 0.013 | [4] -0.028 | [5] -0.021 | [6] -0.052 | [7] -0.022 | [8] -0.168 | [9] -0.071 | [10] -0.232 | [19] -0.193 | [11] 0 | [13] 0.044 | [14] -0.028 | [15] -0.267 | [16] 0.043 | [20] 0.042 | [17] -0.022 | [18] 0.104
active: [12] -0.497

RDH10 (UniProt Q8IZV5)
inactive: [1] 0.122 | [2] 0.065 | [3] 0.024 | [4] 0.003 | [5] 0.204 | [6] -0.035 | [7] 0.077 | [8] 0.039 | [9] -0.008 | [10] 0.235 | [19] 0.076 | [11] 0.159 | [12] -0.07 | [13] 0.008 | [14] 0.075 | [15] 0.069 | [16] -0.043 | [20] -0.018 | [17] 0.007 | [18] 0.007

SEPTIN5 (UniProt Q99719)
Chain of UniProt Q99719 (Q99719 whole entry, looked up): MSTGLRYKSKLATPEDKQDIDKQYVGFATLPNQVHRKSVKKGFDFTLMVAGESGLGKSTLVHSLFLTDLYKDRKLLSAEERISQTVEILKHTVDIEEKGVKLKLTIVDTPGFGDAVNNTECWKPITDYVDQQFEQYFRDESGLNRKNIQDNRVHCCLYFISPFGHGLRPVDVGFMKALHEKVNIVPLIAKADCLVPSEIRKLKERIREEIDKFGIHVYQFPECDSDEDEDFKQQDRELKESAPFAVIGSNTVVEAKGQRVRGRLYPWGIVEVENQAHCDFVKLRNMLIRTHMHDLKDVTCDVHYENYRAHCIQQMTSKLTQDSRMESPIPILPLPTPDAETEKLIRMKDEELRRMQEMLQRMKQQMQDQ
inactive: [1] 0.009 | [2] 0.014 | [3] 0.021 | [4] 0.006 | [5] 0.004 | [6] 0.019 | [7] -0.011 | [8] 0.015 | [9] -0.012 | [10] 0.039 | [19] 0.014 | [11] -0.013 | [12] -0.031 | [13] -0.084 | [14] -0.03 | [15] 0.034 | [16] -0.051 | [20] -0.041 | [17] -0.005 | [18] 0.011

SF3B5 (UniProt Q9BWJ5)
Chain of UniProt Q9BWJ5 (Q9BWJ5 whole entry, looked up): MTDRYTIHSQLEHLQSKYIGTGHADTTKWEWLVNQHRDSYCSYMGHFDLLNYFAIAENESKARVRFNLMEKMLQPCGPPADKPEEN
inactive: [1] -0.088 | [2] -0.04 | [3] 0.319 | [4] 0.051 | [5] 0.023 | [6] 0.199 | [8] 0.107 | [9] -0.104 | [10] -0.002 | [19] 0.055 | [11] 0.127 | [12] -0.067 | [14] -0.224 | [15] 0.118 | [20] 0.045 | [17] 0.011 | [18] 0.156

RNF2 (UniProt Q99496)
Chain of UniProt Q99496 (Q99496 whole entry, looked up): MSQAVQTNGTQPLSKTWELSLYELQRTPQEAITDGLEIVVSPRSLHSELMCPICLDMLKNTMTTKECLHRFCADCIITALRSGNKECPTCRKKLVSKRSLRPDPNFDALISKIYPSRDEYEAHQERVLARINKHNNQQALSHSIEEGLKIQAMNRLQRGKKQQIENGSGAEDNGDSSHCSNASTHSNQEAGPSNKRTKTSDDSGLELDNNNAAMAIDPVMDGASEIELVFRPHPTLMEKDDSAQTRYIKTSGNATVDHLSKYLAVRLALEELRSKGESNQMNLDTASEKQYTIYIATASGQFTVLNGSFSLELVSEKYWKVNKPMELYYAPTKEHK
inactive: [1] -0.014 | [2] 0.116 | [3] -0.013 | [4] -0.231 | [5] -0.057 | [6] -0.004 | [8] -0.053 | [9] -0.103 | [10] -0.006 | [19] -0.024 | [11] 0.086 | [12] 0.001 | [14] -0.065 | [15] 0.091 | [20] 0.066 | [17] 0.04 | [18] -0.058

SETMAR (UniProt Q53H47)
Chain of UniProt Q53H47 (Q53H47 whole entry, looked up): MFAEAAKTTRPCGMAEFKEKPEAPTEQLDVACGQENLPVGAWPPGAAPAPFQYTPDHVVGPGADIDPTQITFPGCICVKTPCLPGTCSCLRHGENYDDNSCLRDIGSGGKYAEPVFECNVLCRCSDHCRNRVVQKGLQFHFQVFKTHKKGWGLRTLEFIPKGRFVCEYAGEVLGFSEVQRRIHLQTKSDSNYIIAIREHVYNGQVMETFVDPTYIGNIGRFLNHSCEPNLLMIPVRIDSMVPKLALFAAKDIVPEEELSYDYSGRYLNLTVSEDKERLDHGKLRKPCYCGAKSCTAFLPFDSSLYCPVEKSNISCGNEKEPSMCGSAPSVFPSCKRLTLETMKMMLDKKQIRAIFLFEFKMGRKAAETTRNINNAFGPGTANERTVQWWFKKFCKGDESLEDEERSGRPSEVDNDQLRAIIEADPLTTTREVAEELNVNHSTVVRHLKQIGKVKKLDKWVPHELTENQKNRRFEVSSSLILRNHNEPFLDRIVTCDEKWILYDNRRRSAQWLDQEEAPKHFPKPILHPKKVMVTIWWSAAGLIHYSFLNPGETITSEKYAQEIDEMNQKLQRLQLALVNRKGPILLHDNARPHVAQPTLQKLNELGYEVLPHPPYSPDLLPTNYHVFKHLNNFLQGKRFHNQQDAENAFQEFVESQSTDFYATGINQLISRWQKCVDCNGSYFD
active: [18] 0.509
inactive: [1] 0.004 | [2] -0.044 | [3] 0.046 | [4] -0.018 | [5] 0.133 | [6] -0.029 | [7] -0.01 | [8] 0.008 | [9] -0.031 | [10] -0.248 | [19] 0.093 | [11] -0.04 | [12] -0.135 | [13] -0.025 | [14] 0.047 | [15] 0.227 | [16] -0.061 | [20] 0.078 | [17] 0.012

SCO2 (UniProt O43819)
Chain of UniProt O43819 (O43819 whole entry, looked up): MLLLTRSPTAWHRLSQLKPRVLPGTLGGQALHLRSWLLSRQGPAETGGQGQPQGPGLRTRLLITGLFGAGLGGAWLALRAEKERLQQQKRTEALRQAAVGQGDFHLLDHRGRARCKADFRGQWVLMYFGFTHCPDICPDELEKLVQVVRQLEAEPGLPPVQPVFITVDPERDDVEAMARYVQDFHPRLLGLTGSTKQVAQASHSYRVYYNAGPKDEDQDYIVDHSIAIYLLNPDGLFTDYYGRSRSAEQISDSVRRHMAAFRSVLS
inactive: [1] 0.092 | [2] 0.012 | [3] 0.055 | [4] 0.048 | [5] 0.243 | [6] -0.054 | [7] 0.017 | [8] 0.163 | [9] -0.042 | [10] 0.101 | [19] 0.02 | [11] 0.014 | [12] -0.06 | [13] 0.142 | [14] -0.154 | [15] -0.071 | [16] 0.024 | [20] 0.054 | [18] 0.07
